rCAG RNA binder – molecules binding r(CAG) RNA repeats. inhibition, % at 3 µM. r(CAG) RNA repeat, TO-PRO-1 dye displacement fluorescence. 370,000 compounds, 1.3% hits. AID 651821;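 active = inhibition above the plate cutoff, the mean of all test compounds on that plate plus 3 SD, cut at about 35% in these data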;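 also: higher means more dye released from RNA so lower well fluorescence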
PAFAH1B2 FP inh – inhibitors of human PAFAH1B2; P68402; recombinant PAFAH1B2, FP-rhodamine activity probe, fluorescence polarization; AID 492953; 340,000 compounds, 1.2% hits; inhibition, % at 3.39 µM;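 active = inhibition above the mean of all tested compounds plus 3 SD, cut at about 24% in these data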
Target sequence (P68402 whole entry, looked up): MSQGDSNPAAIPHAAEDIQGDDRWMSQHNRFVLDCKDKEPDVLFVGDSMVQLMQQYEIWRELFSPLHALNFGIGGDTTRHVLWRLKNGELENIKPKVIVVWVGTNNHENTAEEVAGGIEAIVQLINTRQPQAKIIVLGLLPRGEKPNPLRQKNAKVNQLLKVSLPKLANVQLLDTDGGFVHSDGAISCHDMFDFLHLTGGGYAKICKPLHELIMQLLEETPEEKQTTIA
PAFAH2 inh – inhibitors of human PAFAH2. recombinant PAFAH2, FP-rhodamine activity probe, fluorescence polarization. inhibition, % at 3.39 µM. 340,000 compounds, 0.99% hits. AID 492956;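 active = inhibition above the mean over all tested compounds plus 3 SD, cut at about 30% in these data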;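 also: inhibitors block probe labeling of enzyme so polarization drops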
EBNA-1 inhibitor – blocks EBNA-1 binding to DNA | EBNA-1 DNA binding, fluorescence polarization | inhibition, % at 14.8 µM | 300,000 compounds, 0.34% hits; in the data active = inhibition above about 28%
PAFAH1B3 FP inh – PAFAH1B3 (human) inhibition. Q15102. recombinant PAFAH1B3, FP-rhodamine probe, fluorescence polarization. inhibition, % at 3.39 µM. 340,000 compounds, 0.28% hits. AID 492972;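 active = inhibition above the screen-wide average of all tested compounds plus 3 SD, cut at about 25% in these data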
ZTA DNA inh – ZTA (EBV) inhibition in EBNA-1 counter-screen; ZTA-DNA binding, fluorescence polarization; inhibition, % at 11 µM; 320,000 compounds, 0.15% hits; in the data active = inhibition above about 33%
Target sequence (P03206 whole entry, looked up): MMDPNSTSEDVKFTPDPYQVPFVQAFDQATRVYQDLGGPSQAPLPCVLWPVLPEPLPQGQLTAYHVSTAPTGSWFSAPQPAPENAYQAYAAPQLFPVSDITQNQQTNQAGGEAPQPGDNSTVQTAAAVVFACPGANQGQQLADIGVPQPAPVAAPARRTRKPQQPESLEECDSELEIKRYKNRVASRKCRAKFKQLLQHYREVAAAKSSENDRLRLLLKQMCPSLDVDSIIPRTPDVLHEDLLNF
rCAG binder conf – r(CAG) RNA repeat binding, confirmation; shares compounds with rCAG RNA binder; TO-PRO-1 dye displacement fluorescence; 4,300 compounds, 70% hits; inhibition, % at 3 µM;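 active = inhibition above a per-plate cutoff, the mean inhibition of sample wells plus 3 SD, cut at about 35% in these data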;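 also: loss of TO-PRO-1 fluorescence as compound displaces dye from 1x1 AA loop RNA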
DNA CAG counter – DNA CAG dye complex inhibition counter-screen | shares compounds with rCAG RNA binder | d(CAG) DNA oligo TO-PRO-1 dye displacement, fluorescence | inhibition, % at 3 µM | 4,300 compounds, 94% hits | AID 652068;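 active = inhibition above its plate's cutoff, the mean test-well inhibition plus 3 SD, cut at about 4.8% in these data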;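 also: hits displace the dye from DNA and so lower well fluorescence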
dCAG dye DR – disrupts DNA CAG TO-PRO-1 complex in dose response; DNA CAG/GTC duplex TO-PRO-1 dye displacement fluorescence; shares compounds with rCAG RNA binder; 250 compounds, 20% hits; IC50, µM; in the data active = IC50 below about 10 µM
Each line names hits and unclear results; the compound was inactive in the other large screens (follow-up assays come after a bar, where shown). Most compounds without a hit are left out; they make up all but 2.9% or so of the library.

CC(C)NC(=O)NC(=O)COC(=O)/C=C/c1ccc2c(c1)OCO2	none
CCc1ccc([C@H]2C(C(=O)O)=C[C@@H](CC3CCCC3)N2S(=O)(=O)c2ccc(C)cc2)cc1	rCAG RNA binder 75.9 (no result: EBNA-1 inhibitor, ZTA DNA inh) | rCAG binder conf 62.2 | DNA CAG counter 25.9
C=CCN(c1ccccc1)S(=O)(=O)c1cccc(C(=O)Nc2nnc(SCC)s2)c1	rCAG RNA binder 52 | rCAG binder conf 58 | DNA CAG counter 17
CC(C)(C)c1ccc(S(=O)(=O)NC(=O)C2(C)CCN2C(=O)CC2CCCCC2)cc1 (stereo unspecified)	rCAG RNA binder 44 (no result: PAFAH1B2 FP inh, PAFAH2 inh, EBNA-1 inhibitor, PAFAH1B3 FP inh, ZTA DNA inh) | rCAG binder conf inactive | DNA CAG counter 5.3
O=C(O)CN1C(=O)/C(=C\c2cc(Br)ccc2OCc2ccccc2F)SC1=S	rCAG RNA binder 64.8, PAFAH2 inh 31.1 | rCAG binder conf 87.2 | DNA CAG counter 60.6
CCCCNC(=O)NCC1CCN(Cc2ccc(OC)cc2)CC1	none (no result: PAFAH1B2 FP inh, PAFAH2 inh, EBNA-1 inhibitor, PAFAH1B3 FP inh, ZTA DNA inh)
Cc1c(C(=O)NNC(=S)Nc2cccc(Cl)c2)nnn1-c1ccccc1	rCAG RNA binder 45 | rCAG binder conf 44 | DNA CAG counter 14
COc1ccccc1N1C(=N)S/C(=C\c2ccc(-c3ccccc3C(=O)O)o2)C1=O	none
CC(C)c1ccc(CC(=O)N2CCC2(C)C(=O)NS(=O)(=O)c2cccc(OC(F)F)c2)cc1 (stereo unspecified)	rCAG RNA binder 35 (no result: PAFAH1B2 FP inh, PAFAH2 inh, EBNA-1 inhibitor, PAFAH1B3 FP inh, ZTA DNA inh) | rCAG binder conf inactive | DNA CAG counter inactive
COc1cccc(OCC(=O)Nc2ccncc2)c1	none
CCC(=O)c1ccc(OCC(=O)O)cc1	none (no result: EBNA-1 inhibitor, ZTA DNA inh)
COc1cccc(OCC(=O)Nc2cc(NC(=O)COc3cccc(OC)c3)cc(C(=O)O)c2)c1	rCAG RNA binder 55 | rCAG binder conf 53 | DNA CAG counter 18
Cc1cccc(N/N=C/c2ccc(O)c(O)c2O)c1	rCAG RNA binder 43 | rCAG binder conf 43 | DNA CAG counter 16
COc1cccc(C(=O)/C=C/Nc2ccc(S(=O)(=O)Nc3cc(OC)nc(OC)n3)cc2)c1	rCAG RNA binder 45 | rCAG binder conf 54 | DNA CAG counter 19
O=C(/C=C/c1ccc([N+](=O)[O-])cc1)/C=C/c1ccco1	rCAG RNA binder 47 | rCAG binder conf inactive | DNA CAG counter 12
CC[n+]1c(/C=C/N(C)c2ccccc2)oc2ccc(Cl)cc21	none
COc1cc(OC)c(OC)cc1/C=C/C(=O)c1ccc(NS(=O)(=O)c2ccc(C)cc2)cc1	rCAG RNA binder 46 | rCAG binder conf 39 | DNA CAG counter 16
CCS(=O)(=O)C1=NN2C(=N)/C(=C\c3ccc(OC(=O)c4ccco4)c(OC)c3)C(=O)N=C2S1	rCAG RNA binder 52 | rCAG binder conf 80 | DNA CAG counter 47
Cc1ccc(S(=O)(=O)N2[C@@H](c3ccc4c(c3)OCO4)C(C(=O)O)=C[C@H]2CC2CCCC2)cc1	rCAG RNA binder 67.1 (no result: EBNA-1 inhibitor, ZTA DNA inh) | rCAG binder conf 61.4 | DNA CAG counter 25.1
O=C(CNC(=O)c1ccc(-c2ccccc2)cc1)Nc1ccc(S(=O)(=O)Nc2ncccn2)cc1	rCAG RNA binder 38 | rCAG binder conf inactive | DNA CAG counter 10
COc1ccc(C(=O)OCCCN(C)C2CN(Cc3cn(Cc4ccc([N+](=O)[O-])cc4)nn3)S(=O)(=O)C2)cc1OC (stereo unspecified)	none (no result: PAFAH1B2 FP inh, PAFAH2 inh, EBNA-1 inhibitor, PAFAH1B3 FP inh, ZTA DNA inh)
CC1(OC(=O)C2CCCC2)C(=O)C=C2C=C(c3ccsc3)OC=C2C1=O (stereo unspecified)	rCAG RNA binder 52 | rCAG binder conf 37 | DNA CAG counter 20 | dCAG dye DR inactive
O=C(NN1C(=O)c2cc(Br)ccc2NC1c1cc(Br)cc(Br)c1O)c1ccncc1 (stereo unspecified)	rCAG RNA binder 51.0 | rCAG binder conf 42.2 | DNA CAG counter 13.9
Cc1c(NC(=O)COC(=O)C23CC4CC(CC(O)(C4)C2)C3)c(=O)n(-c2ccccc2)n1C	none
O=C(Nc1ccc2c(c1)OCO2)N1CCC(c2nc3ccc(Cl)cc3[nH]2)CC1	none (no result: PAFAH1B2 FP inh, PAFAH2 inh, EBNA-1 inhibitor, PAFAH1B3 FP inh, ZTA DNA inh)
Cc1ccc(CNC(=O)c2ccccc2NS(=O)(=O)c2ccc(Cl)nc2)cc1	rCAG RNA binder 43.0 | rCAG binder conf inactive | DNA CAG counter inactive
COc1cc2c(cc1NC(=O)c1ccccc1-c1ccccc1C(=O)O)-c1ccccc1C2	rCAG RNA binder 66.0 (no result: PAFAH1B2 FP inh, PAFAH2 inh, EBNA-1 inhibitor, PAFAH1B3 FP inh, ZTA DNA inh) | rCAG binder conf 59.6 | DNA CAG counter 20.5
